Screening results deposited in PubChem by National Center for Advancing Translational Sciences (NCATS).
VP16 counter – Gal4-VP16 reporter inhibition counter-screen | AID 2546 | 310,000 tested, 3.5% active | Drosophila S2 Gal4-VP16 UAS-luciferase, luminescence, 20 h | Potency, µM (doses to about 53.6 µM), actives largely listed as inhibitors;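 note: Gal4-VP16 expression switched on by copper sulfate through the metallothionein promoter; nearly all actives have a fitted effect of over 50% in size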
ELG1 DNA repair – inhibitors of ELG1-dependent DNA repair in HEK293T cells; 330,000 tested, 2.3% active; Potency, µM (top dose mostly 46.1 µM), usual class: inhibitors; HEK293T ELG1-luciferase reporter, luminescence, 16 h; DNA damage induced by 5-fluorouridine; note: nearly all actives have a fitted effect of over 55% in size
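Quantitative HTS, concentration-response format. 2,000 cells/well co-treated with 5-fluorouridine and compound, 16 hr in 5% CO2 at 37 °C; ONE-Glo luminescence read after 30 min.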
RORgamma inh – ROR gamma (mouse) transcription inhibition; P51450; Drosophila S2 Gal4-RORgamma UAS-luciferase reporter, 20 h; Potency, µM (doses to about 53.6 µM), usual class: inhibitors; 310,000 tested, 5.4% active; AID 2551; note: nearly all actives have a fitted effect of over 60% in size
Target sequence (P51450 whole entry, looked up, the tested form may be a part): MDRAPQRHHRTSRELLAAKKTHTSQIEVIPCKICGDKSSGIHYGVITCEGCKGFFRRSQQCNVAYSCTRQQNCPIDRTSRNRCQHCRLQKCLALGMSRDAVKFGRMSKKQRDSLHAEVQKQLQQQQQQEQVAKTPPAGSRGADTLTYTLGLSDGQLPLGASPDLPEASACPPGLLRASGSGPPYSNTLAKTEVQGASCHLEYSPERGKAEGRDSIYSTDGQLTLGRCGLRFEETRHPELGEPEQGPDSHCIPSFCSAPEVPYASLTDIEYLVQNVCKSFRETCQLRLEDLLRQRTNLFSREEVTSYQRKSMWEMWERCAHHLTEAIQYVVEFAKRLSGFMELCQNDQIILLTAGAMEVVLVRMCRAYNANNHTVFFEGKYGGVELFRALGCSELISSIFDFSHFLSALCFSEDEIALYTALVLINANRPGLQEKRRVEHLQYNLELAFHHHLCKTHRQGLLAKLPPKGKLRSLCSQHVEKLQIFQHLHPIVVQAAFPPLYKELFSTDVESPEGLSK
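A Gal4/UAS one-hybrid system in insect cells: metallothionein-promoter Gal4–ROR gamma fusion plus Photinus luciferase reporter. Copper sulfate 700 uM final, 20 hr ambient incubation, luminescent detection after 10 min with reagent.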
12-LOX inh – ALOX12 (human) lipoxygenase inhibition. P18054. purified 12hLO, xylenol orange hydroperoxide absorbance. Potency, µM (series often up to 108 µM), actives largely listed as inhibitors. 580,000 tested, 1.1% active. AID 1671190
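Purified human 12hLO (150 nM final) in 25 mM Hepes, 0.01% Triton X-100, pH 7.0 was preincubated 15 min at room temperature with compound. Then 40 uM arachidonic acid was added, 30 min. Hydroperoxide was read by Fe-XO absorbance ratio 573/405 nm.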
DT40 TDP1 no CPT – qHTS for Inhibitors of human tyrosyl-DNA phosphodiesterase 1 (TDP1): qHTS in cells in absence of CPT. DT40 Tdp1-/- hTDP1 cells, no CPT, ATP luminescence, 48 h. Potency, µM (highest dose often 46.2 µM), actives largely listed as inhibitors. 420,000 tested, 15% active. AID 686978, 2013; note: nearly all actives have a fitted effect of over 55% in size
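Readout: luminescence from CellTiter-Glo after 30 min in the dark at RT. Cells: DT40 Tdp1-/- with stable hTDP1, 400/well. Exposure: compounds alone, ≥48 hr, 37 °C.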
DT40 TDP1 CPT – growth inhibition of DT40 Tdp1-/-;hTDP1 cells with camptothecin (screen for TDP1 inhibitors). chicken DT40 Tdp1-/-;hTDP1 cells + 20 nM CPT, ATP luminescence, 48 h. Potency, µM (highest dose often 46.2 µM), most hits filed as inhibitors. 420,000 tested, 12% active. AID 686979; note: nearly all actives have a fitted effect of over 55% in size
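Cell growth measured by CellTiter-Glo luminescence after a minimum 48 h, 37 C compound exposure with 20 nM CPT in Tdp1-knockout DT40 cells stably expressing hTDP1, seeded 400/well; qHTS titration format.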
Hits are given with their value; n = inactive; u = inconclusive; x = no result shown; [ ] = dose if it differs, or a comment. An excerpt weighted towards active compounds, which were near 15% of everything screened. Calls come from the whole dose curve; as a rule, active = well fitted curve in the direction sought with a large enough effect; inconclusive = small, poorly fitted or top-dose-only effect, or another doubt; inactive = no such curve, though single readings can be large; an effect the other way counts as inactive or inconclusive.

SMILES	VP16 counter	ELG1 DNA repair	RORgamma inh	12-LOX inh	DT40 TDP1 no CPT	DT40 TDP1 CPT
CN(Cc1ccccc1)CC(C#N)C(O)c1ccccn1 (configuration not stated)	x	x	x	n	x	x
COCCc1nncn1C1CCN(S(=O)(=O)c2ccc(F)cc2)CC1	x	x	x	n	x	x
O=C(NNC(=O)c1cc(Cl)ccc1O)c1cccs1	n	u	12.6µM	n	18.4µM	u
CC(=O)Nc1cc(-c2ccc(C(=O)NC3CC3)cc2)cn2c(-c3cccc(C(F)(F)F)c3)cnc12	x	x	x	u	23.1µM	u
CC1=NN(C(N)=S)C(=O)C1N=Nc1ccc(F)cc1 (configuration not stated)	1.26µM	u	1µM	u	u	n
O=C(CCc1nc(CSc2n[nH]c(-c3cccc(F)c3)n2)no1)Nc1cccc2ccccc12	x	x	x	n	x	x
Clc1ccc(CCNC(c2nnc(-c3ccccc3)o2)c2ccccc2Cl)cc1 (configuration not stated)	x	x	x	n	23µM	18µM
Cc1cccc(OCC(=O)N(Cc2ccccc2)c2c(N)n(Cc3ccccc3)c(=O)[nH]c2=O)c1	x	n	x	n	u	18µM
O=C(N/N=C/c1cccc(NC(=O)c2ccc(Cl)cc2)c1)c1cccc(O)c1	n	n	n	n	13µM	u
COc1cc(CN(C)CC2CCCN(CCc3ccccc3F)C2)cc(Cl)c1OC (configuration not stated)	n	n	n	u	25.9µM	u
Cc1cccc(C)c1N=Cc1c(O)n(-c2nccs2)c(=O)c2ccccc12	n	u	n	x	20.6µM	14.6µM
O=C(Nc1ccc(Cl)c(C(F)(F)F)c1)[C@@H]1CC=C[C@@H]2CCN(C3CCCCC3)C(=O)[C@@H]21	x	x	x	n	16µM	u
NC(=O)C1CCN(CC(=O)Nc2oc3ccccc3c(=O)c2-c2ccc(F)cc2)CC1	x	x	x	n	x	x
CCc1c2c(nc3ccc4c(c13)OCCO4)-c1nc3ccccc3c(=O)n1C2	12.6µM	x	2.51µM	x	x	x
FC(F)Oc1ccccc1NC(=S)NCCc1ccccc1	x	x	x	n	u	n
Clc1ccc(-c2csc(Nc3ccccc3)[n+]2Cc2ccco2)c(Cl)c1	n	u	n	u	23µM	u
CCOc1cc(S(=O)(=O)NCc2ccccn2)ccc1Cl	n	n	n	n	n	n
CC(C)C(=O)N1CCN(c2ccccc2NC(=O)c2cc([N+](=O)[O-])ccc2N2CCOCC2)CC1	n	u	n	n	13µM	u
CSCCC(NC(=O)C1CCC(C)CC1)C(=O)Nc1ccc2c(c1)OCO2 (configuration not stated)	x	x	x	n	x	x
CC(=O)NCC(=O)N1CCCC(C(=O)c2ccc(Oc3ccccc3)cc2)C1 (configuration not stated)	n	n	n	n	u	9.2µM
Cc1c(O)ccc(C(=O)CN2CCN(Cc3ccccc3)CC2)c1O	n	n	n	n	n	n
Cc1ccc(C(C(=O)NC2CCCCC2)N(Cc2ccco2)C(=O)Cn2cnc3ccccc32)cc1 (configuration not stated)	n	n	n	n	u	18µM
COc1ccc(-c2nn(-c3ccccc3)cc2/C=N/Nc2ccccn2)cc1	3.98µM	n	1.58µM	x	x	x
CC(=NCCc1c(C)[nH]c2ccc(C)cc12)C1=C(O)CC(c2ccccc2)CC1=O (configuration not stated)	n	u	n	n	1.64µM	1.16µM
O=C1N(c2ccccc2)c2ccccc2C12CCN(Cc1cccc3ccccc13)C2 (configuration not stated)	x	x	x	n[6.33 µM]	x	x
SMILES	VP16 counter	ELG1 DNA repair	RORgamma inh	12-LOX inh	DT40 TDP1 no CPT	DT40 TDP1 CPT
CN(Cc1ccccc1)Cc1cc(CC2(NCc3ccc(F)cc3)COC2)no1	x	x	x	n	x	x
O=C(NCc1ccccc1OC(F)F)c1ccccc1-n1cnnn1	x	x	x	n	x	x
OCC1CCN(c2ccccc2)C1 (configuration not stated)	x	x	x	n	x	x
Cc1ccc(NC(=O)CS(=O)(=O)c2nc(-c3ccc(C)cc3)cn2-c2ccc(C)cc2)cc1	x	x	x	n	15µM	21µM
CC1Cc2cc(S(=O)(=O)N3CCC(C(=O)Nc4ccccn4)CC3)ccc2N1C(=O)C1CCC1 (configuration not stated)	n	u	n	n	21µM	18µM
CCCCN(C)C(=O)C1CCC(CNS(=O)(=O)c2ccc3c(c2)CC(C)N3C(C)=O)CC1 (configuration not stated)	n	n	n	n	16µM	13µM
